RBX1-CUL1 inh – inhibitors of human ROC1-CUL1 ubiquitin ligase activity. inhibition, % at 10 µM. in vitro K48 di-Ub FRET, acceptor:donor ratio, 45 min. 0.6% of 140,000 active. E3 ubiquitin-protein ligase RBX1 (Homo sapiens) + Cullin-1 (Homo sapiens), P62877+Q13616; in the data active = inhibition above about 25%
* hit, by the source's call. Shown is part of a subset that was picked to be rich in hits.

SMILES	RBX1-CUL1 inh
CC1=C(C#N)C(=O)N(CC(C)O)C(=O)/C1=C/c1ccc(-c2ccc(Br)cc2)o1 (stereo not drawn)	47*
COC(=O)c1ccc(C(=O)OC)c(NC(=O)Cc2ccc(Br)cc2)c1	4
C=CCNC(=O)Cn1cnc([N+](=O)[O-])n1	-2
CC(=O)C1=NC(=O)c2ccccc2C1O (stereo not drawn)	53*
COc1cc(N2CCCC2)c(OC)cc1/C=C1\SC(=O)N(Cc2ccc(C)cc2)C1=O	-13
O=C(COc1ccccc1-c1ccnn1-c1ccccc1)N/N=C/c1cc2ccccc2nc1Cl	-4
Cc1ccc(OCC(O)CN2CCC(CN3C(=O)c4cccc5cccc(c45)C3=O)CC2)cc1C (stereo not drawn)	-5
CCCCCC1=NN2C(=N)/C(=C\c3ccc([N+](=O)[O-])o3)C(=O)N=C2S1	101*
COc1ccc(Cn2nnc3c2C(=O)c2nnn(Cc4ccc(OC)cc4)c2C3=O)cc1	45*
COC1(O)C(=O)c2ccccc2C(=O)C1(O)OC (stereo not drawn)	83*
CCOC(=O)C1=C(C)C2(Br)C3C(=O)N(c4ccc(OCC)cc4)C(=O)C3C1(C)C1C(=O)N(c3ccc(OCC)cc3)C(=O)C12 (stereo not drawn)	12
COc1cc(/C=C2\SC(=Nc3cc(C)cc(C)c3)NC2=O)cc(Br)c1O	8
CC(C)N1CCC(N2CCCC(C(=O)NC3CCCC3)C2)CC1 (stereo not drawn)	-5
Cc1cccc(OCCOc2c(Cl)cc(Cl)cc2/C=C2\C(=O)NN(c3ccccc3)C2=O)c1	98*
Cc1ccc(C2=NN3C(=N)/C(=C/c4cccc(OCc5ccc(F)cc5)c4)C(=O)N=C3S2)cc1	-7
CC1(C)CCCC(O)C(NC(=O)c2ccccc2)CCCC(C)(C)CC1 (stereo not drawn)	8
O=C(O)c1cc(C(=O)O)cc(N2C(=O)C3C4CCC(C4)C3C2=O)c1 (stereo not drawn)	10
N#Cc1nc2cc(F)c(N3CCSCC3)cc2nc1-c1ccccc1	7
Cc1onc(-c2c(F)cccc2Cl)c1C(=O)Nc1cc(F)ccc1F	1
CCc1nc(C)c(C(=O)N2CCc3[nH]nc(CCSC)c3C2)o1	7
CCS(=O)(=O)c1ncc(CN(C)Cc2nc3c(C)cccc3[nH]2)n1CCOC	-5
COc1ccc(N2C(=O)/C(=C\c3ccc(O)c(Br)c3)SC2=S)cc1	42*
CCOc1cc(/C=N\NC(=O)CN2CCOCC2)cc(Cl)c1OCc1ccccc1F	19
CCN(CC)c1ccc(/C=C2\C(=O)NN(c3ccc(Cl)c(Cl)c3)C2=O)cc1	2
COc1ccc(OC)c(NC(=O)c2c(NC(C)=O)sc3c2CCCCC3)c1	0
SMILES	RBX1-CUL1 inh
O=C1NC(=S)N(c2ccc(Br)cc2)C(=O)/C1=C/c1cn(CC(=O)N2CCCc3ccccc32)c2ccccc12	-10
C=CCN1C(=O)C(C#N)=C(C)/C(=C\c2ccc(-c3ccc(Cl)c(C(=O)OC(C)C)c3)o2)C1=O	2
O=C(CC(c1ccccc1)c1ccccc1F)N1CCC(N2CCOCC2)CC1 (stereo not drawn)	-3
O=C(Cn1c(O)c(C=C2C=Nc3ccccc32)sc1=O)N1CCOCC1	3
Nc1nc2cc(N)c(N)cc2s1	93*
O=C1NN(c2cccc(F)c2)C(=O)/C1=C/c1ccc(-c2ccc(Cl)cc2)o1	5
Cc1sc2nc3[nH]c(=O)c(Cc4ccccc4)nn3c(=O)c2c1C	5
O=C1C(Cl)=C(N2CCN(S(=O)(=O)c3ccc(Cl)cc3)CC2)C(=O)c2ccccc21	1
O=C(CCCN1C(=O)/C(=C\c2cccc(Br)c2)SC1=S)NNC(=O)c1ccccc1O	1
COc1ccc(Cc2nn3c(=O)c4ccccc4nc3n(N)c2=O)cc1	-5
Cc1ccc(NC(=O)c2ccc(Cl)cc2Cl)c(S(=O)(=O)O)c1	96*
O=C(c1sc2cccc(Cl)c2c1Cl)N(Cc1cccs1)C1CCS(=O)(=O)C1 (stereo not drawn)	1
CCOC(=O)c1c(C)n(C)c2c1cc(OC(=O)c1ccccc1Br)c1ccccc12	2
COC(=O)c1sccc1NC(=O)c1ccc([N+](=O)[O-])cc1	-11
Cc1ccc(N2C(=O)/C(=C/c3ccc(N4CCN(C)CC4)o3)C(=O)NC2=S)cc1	-4
COc1ccc(OCC(=O)N2N=C(c3ccc(Br)cc3)CC2(O)C(F)(F)F)cc1 (stereo not drawn)	-6
Cc1ccnc(N=CC2SC(=S)NC2=O)c1 (stereo not drawn)	2
O=C1NN(c2cc(Cl)cc(Cl)c2)C(=O)/C1=C\c1ccc(F)cc1	85*
COc1ccc(OC)c(C#N)c1C#N	0
CCOc1cc(/C=C2\C(=O)NN(c3ccccc3)C2=O)cc(Cl)c1OCCOc1ccc(OC)cc1	9
CCN=C1CC=C(Br)C=C(C(=O)/C=C/c2ccc(Cl)cc2)C1=O	17
O=C1NC(=S)S/C1=C/C=C/c1ccccc1Cl	9
COc1cc(C(C2C(=O)Oc3ccc(C)cc3C2=O)C2C(=O)Oc3ccc(C)cc3C2=O)cc(OC)c1OC (stereo not drawn)	4
COc1ccc(CC2(CCC(=O)NCC(C)(C)CO)CCC(=O)N2)c2ccccc12 (stereo not drawn)	0
Cc1ccc(-c2cn3c(n2)sc2cc(C(=O)NCCCN4CCCCC4)ccc23)cc1	-65
SMILES	RBX1-CUL1 inh
O=C1NN(c2ccc(Cl)c(Cl)c2)C(=O)/C1=C/c1cccc(OC(=O)c2cccs2)c1	15
O=C(NC1CCCCC1)C1CCCN(C2CCN(Cc3ccccc3)CC2)C1 (stereo not drawn)	-3
Cc1ccc(-c2nn3c(N)c(C#N)nnc3c2Cl)cc1	94*
COc1cccc(CN2CCCC3(CCN(C(=O)C4=NNC(=O)CC4)C3)C2=O)c1 (stereo not drawn)	1
CC(=O)O[C@@H]1O[C@H](CC(=O)Oc2ccccc2)[C@@H](OC(=O)c2ccccc2)[C@H]1OC(=O)c1ccccc1	6
CCOC(=O)C1=C(C)N=c2s/c(=C/c3ccc(C(=O)O)cc3)c(=O)n2C1c1ccc(C(C)C)cc1 (stereo not drawn)	90*
C=CCCC(=O)N1CCCC(CCc2c(F)cccc2F)C1 (stereo not drawn)	-1
O=C(NCCC1=CCCCC1)c1ccccc1Cl	1
O=C1NC(=Nc2ccc(F)cc2)S/C1=C\c1ccc(O)c(Br)c1	2
O=C(O)c1ccc(C2Nc3ccccc3-c3nnc(SCc4ccc(Cl)cc4)nc3O2)cc1 (stereo not drawn)	26*
COc1cc(/C=C2/C(=O)NN(c3ccc(C)c(C)c3)C2=O)ccc1OCC(=O)N1CCOCC1	0
COc1ccc(NC(=O)CCC(=O)c2ccc(C)c(C)c2)cc1	-3
CC(C)CN=C1NC(=O)N(C(C)C)C(=O)C1C#N (stereo not drawn)	3
Cc1nnc(NC(=O)CCC2CCCC2)s1	-5
CCn1c(O)c(C=C2C(C)=Nc3ccccc32)c(=O)[nH]c1=S	-3
COC(=O)c1ccc(C(=O)Nc2ccc(-c3nc4cc(NC(=O)c5ccc(C(=O)OC)cc5)ccc4o3)cc2)cc1	13
O=C(NCCOc1cccc2ccccc12)C1CC1	10
O=C1C(=O)c2ccccc2/C1=C\c1cccs1	6
COc1ccc(/C=C2/C(=O)NC(=S)N(c3ccccc3)C2=O)cc1C(=O)O	2
COC(=O)c1ccc(C(=O)OC)c(NC(=O)CN(C)C)c1	51*

Assay outcomes (PubChem BioAssay)
